# Assay outcomes as filed in PubChem.
# This is a sample that favours compounds with a hit; in the whole collection about 2.1% have one here.
# BJeLR viability: kills HRASV12-expressing BJeLR cells; 0.17% of 300,000 active; BJeLR (HRASV12) viability, CellTiter-Glo ATP luminescence, 48 h; AID 1554; inhibition, % (no concentration beside the values); in the data active = inhibition above about 50%
# PrPC surface inh: cell surface PrPC inhibition, primary TR-FRET screen. P04156. TR-FRET read-out. inhibition, % at 13.8 µM. 0.43% of 370,000 active. AID 720596; in the data active = inhibition above about 24%; also: 0% = median of the test wells and 100% = reference compound wells
# PfHsp40 yeast: rescue of PfHsp40-mediated yeast toxicity; 0.68% of 340,000 active; growth rescue, % at 12.5 µM; S. cerevisiae expressing PfHsp40, growth rescue, ATP luminescence; in the data active = growth rescue above about 28%, passing the limit was not always enough;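 also: yeast W303a lacking pdr1 and pdr3 grown in galactose medium; growth measured after three days at 30 °C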
# PrP 5UTR inh: suppresses PrP 5' UTR mRNA reporter expression; inhibition, % (no concentration beside the values); 0.35% of 340,000 active; AID 488862; cell-based PrP 5' UTR mRNA reporter, plate reader; in the data active = inhibition above about 52%; also: 0 = median of the neutral control wells
# MazEF act: activators of E. coli MazEF toxin-antitoxin RNase. activation, % at 20 µM. P0AE70. FAM/BHQ RNA-DNA oligo cleavage fluorescence, 5 h. 0.32% of 350,000 active; in the data active = activation above about 50%
# Target sequence (P0AE70 whole entry, looked up): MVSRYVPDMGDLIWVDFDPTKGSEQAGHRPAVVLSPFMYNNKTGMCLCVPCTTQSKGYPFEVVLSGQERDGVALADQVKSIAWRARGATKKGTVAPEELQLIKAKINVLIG
# DUSP3 inh: DUSP3 (human) phosphatase inhibition; P51452; recombinant VHR phosphatase, pNPP absorbance; inhibition, % at 13.3 µM; 0.52% of 290,000 active; in the data active = inhibition above about 50%
# Target sequence (P51452 whole entry, looked up): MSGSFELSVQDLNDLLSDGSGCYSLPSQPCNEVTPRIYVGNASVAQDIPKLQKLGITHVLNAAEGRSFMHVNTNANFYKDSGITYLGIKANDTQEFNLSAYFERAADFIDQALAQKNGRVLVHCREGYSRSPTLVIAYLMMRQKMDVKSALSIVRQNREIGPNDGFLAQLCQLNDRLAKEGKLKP
# An asterisk follows results filed as active; ? = inconclusive; . = not tested or not shown.
SMILES,BJeLR viability,PrPC surface inh,PfHsp40 yeast,PrP 5UTR inh,MazEF act,DUSP3 inh
Fc1ccc(N2CCN(c3cnc4ccccc4n3)CC2)cc1,6,-2,0,-56,-1,2
CCCCNc1c(-c2cccc(-c3ccc(OC)cc3)c2)nc2ccc(C)cn12,-4,12,232*,-23,-1,.
Cc1ccc(S(=O)(=O)N2C(=O)CCC2C(=O)N2CCCCC2)cc1 (stereo not drawn),-6,-6,-2,-3,12,52*
CN1OC[C@@H]2CN(Cc3ccc(Cl)cc3)[C@H](c3ccc(-n4ccnc4)cc3)C[C@@H]21,.,-6,.,.,.,.
Cc1cc(S(N)(=O)=O)ccc1N=Cc1c(O)n(-c2ccccc2)c(=O)[nH]c1=O,-3,1,-1,-14,0,6
CC1=CN2C(=N)/C(=C/c3ccc([N+](=O)[O-])o3)C(=O)N=C2S1,17,1,?,-17,116*,38
Nn1c(SCC(=O)NC2CCCCC2)nnc1-c1cc(-c2ccc(Cl)cc2)n[nH]1,.,-6,.,.,.,.
COc1ccccc1OCCNC(=O)c1ccc(Br)cc1,7,-9,168*,.,0,.
COc1ccccc1/C=C/C=N/NC(=O)c1cccs1,-10,-11,-1,-70,1,26
CC(=O)N1CCN(Cc2nc3cc(NC(=O)c4ccc(F)cc4)ccc3n2C)CC1,9,6,-1,-2,-12,57*
Cc1c(C(=O)O)cccc1-c1ccc(/C=N/Nc2ccc(Br)cc2)o1,4,13,355*,-31,2,-11
CN(C1CCCCC1)C(CNS(=O)(=O)c1ccccc1)c1ccccc1 (stereo not drawn),-6,2,-1,-13,10,53*
S=C(Nc1ccc(OCc2ccccc2)cc1)Nc1cccc(Cl)c1Cl,-2,3,67*,-6,-1,5
Cn1c(CNC(=O)C(Cc2ccccc2)NC(=O)c2cccc(F)c2)cc(=O)n(C)c1=O (stereo not drawn),4,-1,1,5,-19,0
OCCCCNCc1ccc(OCc2ccccc2)cc1,5,-3,-1,-8,10,52*
CN(C)c1ccc(/C=N/NC(=O)c2cnc3ccccc3c2)cc1,4,5,-1,-20,190*,30
Cc1cccc2cc3c(N)c(C(=O)N4CCc5ccccc54)sc3nc12,-9,5,-1,-27,86*,5
Cc1ccc(C)c(N2CCN(CCCc3ccccc3)CC2)c1,-2,3,0,-5,-12,5
CC(N)=Nc1ccc([N+](=O)[O-])cc1,3,-12,-1,-23,3,14
CCOc1ccc(CCNC(=O)c2cc3ccsc3n2C)cc1OC,.,14,.,.,.,.
Cc1c[nH]c2cccc(-c3ccc(OCc4ccccc4)cc3)c12,.,4,.,.,.,.
CCN(C(=O)CSc1nnc(CNc2cccc(OC)c2)n1C1CCCCC1)C1CCS(=O)(=O)C1 (stereo not drawn),5,1,0,-11,1,55*
COc1ccc(NC(=O)CSc2nnc3ccc(-c4ccccn4)nn23)cc1OC,-4,0,-1,-5,4,.
COc1cc(NS(=O)(=O)c2cc(NC(C)=O)ccc2OC)c(OC)cc1NC(=O)c1ccccc1,.,2,0,-3,5,.
CCC(C)(C)n1nnnc1C(c1cccnc1)N1CCN(c2cccc(C(F)(F)F)c2)CC1 (stereo not drawn),-3,8,215*,13,-4,39
SMILES,BJeLR viability,PrPC surface inh,PfHsp40 yeast,PrP 5UTR inh,MazEF act,DUSP3 inh
S=C(NCc1ccccc1)Nc1ccc(Cl)cc1,-1,4,1,-16,6,-10
CCC(=O)c1ccc(OCC(=O)OC(C)C(=O)Nc2c(C)n(C)n(-c3ccccc3)c2=O)cc1 (stereo not drawn),.,3,1,-32,2,.
O=C(Nc1ccccc1N1CCCC1)c1ccc(Br)o1,-7,3,2,-18,8,17
O=C(Nc1nnc(SCc2ccc(F)cc2)s1)c1ccccn1,11,16,161*,12,-3,18
Cc1ccccc1C(=O)N/N=C1/SCC(=O)N1Cc1ccccc1,-1,1,-1,-20,5,19
Cc1ccccc1C(=O)NC(=S)Nc1sc2c(c1C#N)CCCC2,-5,2,71*,-4,2,-11
